Results published in PubChem BioAssay (NCATS).
Results filed as inconclusive are left out. Active and inactive are the calls of the source. The call rests on the fitted dose curve; in most records, active means well fitted activation curve with a large enough effect; inconclusive means small, poorly fitted or top-dose-only effect; inactive means flat fitted curve, though single readings scatter.

Experiment: Primary redox qHTS assay for identification of artifact compounds. (AID 1845223)
Settings: Amplex Red/HRP redox cycling with DTT, fluorescence; series mostly up to 53.8 µM
Text: PI: Alexander Tropsha Ph.D.
UNC Eshelman School of Pharmacy
University of North Carolina, Chapel Hill, North Carolina
Hits from high-throughput screening (HTS) of chemical libraries are often false positives due to their interference with the assay detection technology. In response to this problem, we generated the largest publicly available library of chemical liabilities and developed a free webtool to predict HTS artifacts, both of which are described herein. More specifically, we generated, curated, and integrated HTS datasets for thiol reactivity, redox activity, and luciferase (firefly and nano) activity. Using these curated datasets, we developed and validated several Quantitative Structure-Interference Relationship (QSIR) models to predict nuisance behavior. […] These models were employed for virtual profiling of the National Center for Advancing Translational Science's (NCATS) in-house library, and 256 compounds for each assay were selected for the experimental validation of nuisance behavior. The BA for these external predictions ranged from 58 to 78% for compounds within the applicability domains of the models. […] The models developed in this study, along with aggregation models previously developed by our group (SCAM Detective) were implemented in "Liability Predictor," an online tool which may be used as part of chemical library design or for triaging HTS hits. Both the models and the curated datasets are publicly available at https://liability.mml.unc.edu/.
SEQUENCE No. (e.g., 1, 2, 3, etc.); […] (e.g., Cells, Incubation, Reagent, etc.); VALUE; DESCRIPTION.
1; Reagent; 3 uL; Amplex Red and HRP mixture.
2; Compounds and control; 16 nL; Kalypsis pin tool (Wako USA) equipped with a 1536-well pin head. […]
6; Detection; Fluorescence, ViewLux microplate reader, 525 nm excitation, 598 nm emission.
NOTES (numbers refer to Sequence numbers above)
1. 3 uL of a mixture containing Amplex Red (25 uM final concentration) and horseradish peroxidase (HRP; 250 mU/mL final concentration) in assay buffer (HBSS) was dispensed into all wells of a 1536-well assay plate (solid-bottom black plate; Greiner Bio One, Monroe, NC).
2. A Wako Pin-tool (Wako Automation, Richmond, VA) was used to transfer 16 nL of compounds (consisting of 7-plates in qHTS format, final concentration range 18.3 nM to 114 uM) or control DA3003 (final concentration range 1.22 nM to 40 uM).
3. 15 min. incubation at room temperature protected from light.
4. 1 uL of DTT (prepared fresh; final concentration 250 uM) was dispensed for a final assay volume of 4 uL.
5. Plates were centrifuged (121xg, 15 seconds) and incubated for 30 minutes at room temperature protected from light.
6. Samples were read for fluorescence (Ex/Em = 525(20)/598(25) nm) on a ViewLux CCD imager (PerkinElmer). Data were normalized to DMSO (0% activity) and DA3003 (10 uM final concentration; 100% activity) and the resulting percent inhibition data were fitted to a 4-parameter Hill equation using NCATS in-house software.

SMILES	outcome
CCN1CCN(C(=O)Cc2ccc(Nc3ncc(F)c(Nc4ccc(C(=O)Nc5ccccc5Cl)cc4)n3)cc2)CC1	inactive
O=C(NCC1CCOCC1)c1cnc(Nc2ccc(Cl)cc2Cl)nc1C(F)(F)F	inactive
CCNC(=O)C[C@@H]1N=C(c2ccc(Cl)cc2)c2cc(OC)ccc2-n2c(C)nnc21	inactive
CCN(CC)C(=O)c1ccc(C2=CC3(CCNCC3)Oc3cccc(O)c32)cc1	inactive
CC(=O)Nc1ccc(OC[C@](C)(O)C(=O)Nc2ccc([N+](=O)[O-])c(C(F)(F)F)c2)cc1	inactive
COc1ccc(N(C(=O)Oc2c(C)cccc2C)c2ccnc(Nc3ccc(N4CCN(C)CC4)cc3)n2)c(OC)c1	inactive
CCOC(=O)Nc1ccc(NCc2ccc(F)cc2)cc1N	inactive
O=C(N[C@H]1CN2CCC1CC2)c1ccc(Cl)cc1	inactive
Cc1ccccc1-n1c(Cn2cnc3c(N)ncnc32)nc2cccc(C)c2c1=O	inactive
CC(=O)NCCc1c[nH]c2ccccc12	inactive
Cc1[nH]nc2ccc(-c3cncc(OC[C@@H](N)Cc4c[nH]c5ccccc45)c3)cc12	inactive
CC(N[C@H]1C[C@H]1c1ccccc1)c1ccc2c(c1)OCCO2 (stereo partly specified)	inactive
C/C=C(/C)C(=O)O[C@H]1C(C)=C2[C@H]([C@@H]1OC(=O)CCCCCCC)[C@@](C)(OC(C)=O)C[C@H](OC(=O)CCC)[C@@]1(O)[C@H]2OC(=O)[C@@]1(C)O	inactive
CC(=O)N(C)c1cccc(-c2ccnc3c(C(=O)c4cccs4)cnn23)c1	inactive
Cc1c(C(=O)Nc2cccc(C(F)(F)F)c2)cc(-c2ccccc2)n1CCCN1CCOCC1	inactive
S=C(NC1CCCCC1)N1CCC(c2cnc[nH]2)CC1	inactive

SMILES	outcome
CC(C)[C@]12O[C@H]1[C@@H]1O[C@]13[C@]1(O[C@H]1C[C@H]1C4=C(CC[C@@]13C)C(=O)OC4)[C@@H]2O	inactive
O=c1[nH]c2ccc(Cl)cc2c(N[C@@H]2CN3CCC2CC3)c1-c1nc2ccccc2[nH]1	inactive
CC(C)N(CCNC(=O)CN1CCCC1=O)C(C)C	inactive
O=C1C=CC[C@@H]2[C@H]3CCCN4CCC[C@@H](CN12)[C@@H]34	inactive
O=C(O)CNC(=O)c1c(O)c2ccccc2n(Cc2ccccc2)c1=O	inactive
O=C(Oc1ccc([N+](=O)[O-])cc1)N1CCN(Cc2cccc(Oc3ccccc3)c2)CC1	inactive
COC1=C[C@@H]2[C@@H]3Cc4ccc(OC)c(O)c4[C@]2(CCN3C)CC1=O	inactive
O=C(Oc1ccc([N+](=O)[O-])cc1)N1CCC(C(O)(c2ccc3c(c2)OCO3)c2ccc3c(c2)OCO3)CC1	inactive
O=C(N[C@@H](COc1ccc2[nH]c(=O)[nH]c2c1)c1ccccc1)c1cccn(Cc2ccc(F)c(F)c2)c1=O	inactive
CC(C)(C)NC[C@H](O)c1ccc(O)cc1Cl	inactive
Cc1ccccc1-n1c(Cn2ncc3c(N)ncnc32)nc2cccc(C)c2c1=O	inactive
CCc1c(C(=O)C(N)=O)c2c(OCC(=O)O)cccc2n1Cc1ccccc1	inactive
CN1CCN(c2ccc([N+](=O)[O-])c3no[n+]([O-])c23)CC1	inactive
CCNC(=O)CC1N=C(c2ccc(Cl)cc2)c2cc(OC)ccc2-n2c(C)nnc21 (stereo unspecified)	inactive
CC1(N2CCC(n3c([C@@H]4CCCNC4)nc4ccccc43)CC2)CCCCCCC1	inactive
